Assay results reported in PubChem BioAssay (NCATS).
Inconclusive results are not listed. A call without a number means that no potency is given here. Activity calls are given as the source filed them. Calls come from the whole dose curve; as a rule, active = well fitted cell-killing curve with a large enough effect; inconclusive = small, poorly fitted or top-dose-only effect; inactive = flat fitted curve, though single readings scatter.
Potency is the fitted concentration of half-maximal effect.

Experiment: qHTS of pediatric cancer cell lines to identify multiple opportunities for drug repurposing: Primary screen for DAOY cells (AID 1347090); note: nearly all actives have a fitted effect of over 55% in size
Details: DAOY medulloblastoma viability, CellTiter-Glo luminescence, 48 h; series mostly up to 46 µM
Source text: Drug repurposing or repositioning has been offered as a strategy for drug development in oncology programs. This approach has special potential for childhood cancers and other rare or orphan diseases, where the expected return on new drug development has been a disincentive to pharmaceuticals.
In this project we exploit the poly-pharmacology of drugs to discover new indications via phenotypic screening of a panel of 19 well-characterized cell lines derived from solid tumors seen in children and adolescents. The goal is to identify approved drugs with previously unrecognized anticancer properties that has the potential to reveal new mechanisms and biological processes involved in carcinogenesis or drug resistance. We employed a titration-based paradigm (quantitative high-throughput screening or qHTS), where all compounds were tested at multiple concentrations for their effect on cell viability. Concentration-response curves (CRCs) were derived directly from the primary screen, and both potency and efficacy values were used to identify compounds with robust bioactivity profiles. We screened the NIH Chemical Genomics Center (NCGC) Pharmaceutical Collection (NPC) and Mechanism Interrogation Plate (MIPE) small molecule collections of approved and investigational compounds against these cell lines; and measured metabolically active cells after 48 hours of compound treatment as a proxy for cell viability.
Assay Submitter: Nathalia J. Martinez, National Center for Advancing Translational Sciences, National Institutes of Health, Rockville, MD, USA; email: natalia.martinez@nih.gov
[1] Shen, M et al. Quantitative high-throughput phenotypic screening of pediatric cancer cell lines identifies multiple opportunities for drug repurposing. Oncotarget 2017 Dec 19;9(4):4758-4772. PMID 29435139.
The cells were obtained from University of North Carolina (UNC), Pediatric Preclinical Testing Program (PPT), and Coriell Institute (CI).
qHTS cell viability assay:
Cells were assayed in growth media at a density of 500-1,000 cells/well. Five microliters of cells were dispensed into 1,536-well, white, solid-bottom, TC-treated plates (Greiner Bio One) using a multidrop dispenser and incubated at 37 degrees C, 5% CO2, under a humidified atmosphere for 5 hours. Twenty-three nanoliters of compounds and controls (neutral control DMSO or positive control bortezomib at final concentration of 2.3 µM) were subsequently transferred by Kalypsys pintool. For primary screens, the MIPE collection was tested at 11-point dilutions (final concentrations range from 0.78 nM to 46 µM) and the NPC collection at 8-point dilutions (final concentrations range from 0.59 nM to 46 µM). Compounds tested in follow-up screens were assayed at 11-point dilutions. Cells were incubated for 48 hours, followed by addition of 3 uL of CellTiter-Glo (Promega). After a 15 min incubation at room temperature, samples were analyzed for luminescence intensity using a ViewLux High-throughput CCD imager equipped with clear filters.
For `O=c1[nH]c2ccccc2n1CCCN1CCN(C(c2ccccc2)c2ccccc2)CC1`, the Potency was “inactive”. For `O=C(O)c1ccccc1Nc1cccc(C(F)(F)F)c1`, the Potency was “inactive”. In the case of `COc1ccc(-c2cc(=S)ss2)cc1`, the Potency is reported as “inactive”. For `Nc1ccc(C(=O)O)c(O)c1`, the Potency was “inactive”. With `O=C(OCc1ccccc1)c1ccccc1` the Potency was “inactive”. With `O=c1cc(-c2ccccc2)oc2ccccc12` the Potency was “inactive”. With `CN(C)CCn1nnnc1SCC1=C(C(=O)O)N2C(=O)[C@@H](NC(=O)Cc3csc(N)n3)[C@H]2SC1` the Potency was “inactive”. With `O=C(/C=C/c1ccccc1)NCCO` the Potency was “inactive”. In the case of `Cc1c(Nc2ncccc2C(=O)O)cccc1C(F)(F)F`, the Potency is reported as “inactive”. In the case of `COC(=O)Nc1nc2ccc(C(=O)C3CC3)cc2[nH]1`, the Potency is reported as 1060 nM (active). In the case of `CC(C)(C)c1nnc(NS(=O)(=O)c2ccc(N)cc2)s1`, the Potency is reported as “inactive”. With `CCCCCCCCCCCC(=O)[O][Sn]([CH2]CCC)([CH2]CCC)[O]C(=O)CCCCCCCCCCC` the Potency was “inactive”. With `COc1cccc2c1C(=O)c1c(O)c3c(c(O)c1C2=O)C[C@@](O)(C(=O)CO)C[C@@H]3O[C@H]1C[C@H](N)[C@H](O[C@@H]2CCCCO2)[C@H](C)O1` the Potency was 1680 nM (active). In the case of `[O-][n+]1ccccc1SSc1cccc[n+]1[O-]`, the Potency is reported as 73.1 nM (active). With `O=C(O)Cc1ccc(-c2ccccc2)cc1` the Potency was “inactive”. With `CN(C)c1ccc(C(=C2C=CC(=[N+](C)C)C=C2)c2ccccc2)cc1` the Potency was 106 nM (active). For `N=C(N)N`, the Potency was “inactive”. With `O=C(CCN1CCN(CCO)CC1)N1c2ccccc2Sc2ccc(C(F)(F)F)cc21` the Potency was “inactive”. With `O=C(Nc1ccc(C(=O)O)c(O)c1)c1ccccc1` the Potency was “inactive”. In the case of `CCCCC1C(=O)N(c2ccccc2)N(c2ccc(O)cc2)C1=O` (stereo not given), the Potency is reported as 5310 nM (active). In the case of `CO[C@@]1(NC(=O)Cc2cccs2)C(=O)N2C(C(=O)O)=C(COC(N)=O)CS[C@@H]21`, the Potency is reported as “inactive”. With `Cc1[nH]cnc1CN1CCc2c(c3ccccc3n2C)C1=O` the Potency was “inactive”. With `CCOc1ccc2nc(S(N)(=O)=O)sc2c1` the Potency was “inactive”. In the case of `CC(C(=O)O)c1ccc2c(c1)[nH]c1ccc(Cl)cc12` (stereo not given), the Potency is reported as “inactive”. For `COC(=O)C1=C(C)NC(C)=C(C(=O)OCC(C)C)C1c1ccccc1[N+](=O)[O-]` (stereo not given), the Potency was “inactive”. With `CCCCCCCCCCCCCCCCCC(=O)O` the Potency was “inactive”. In the case of `Cc1ccc(O)c(-n2nc3ccccc3n2)c1`, the Potency is reported as “inactive”. With `Nc1nc2ccc([N+](=O)[O-])cc2s1` the Potency was “inactive”. For `c1ccc2sc(SSc3nc4ccccc4s3)nc2c1`, the Potency was “inactive”. In the case of `CC1(C)S[C@@H]2[C@H](NC(=O)[C@H](N)c3ccccc3)C(=O)N2[C@H]1C(=O)O`, the Potency is reported as “inactive”. For `CN(C)[C@@H]1C(=O)C(C(=O)NCN2CCCC2)=C(O)[C@@]2(O)C(=O)C3=C(O)c4c(O)cccc4[C@@](C)(O)C3C[C@@H]12` (stereo not given in full), the Potency was “inactive”. For `CC(=O)SCC(CC(=O)c1ccc(C)cc1)C(=O)O` (stereo not given), the Potency was “inactive”. For `Nc1cc(-c2ccncc2)c[nH]c1=O`, the Potency was “inactive”. In the case of `CCCSc1ccc2nc(NC(=O)OC)[nH]c2c1`, the Potency is reported as 1330 nM (active). With `Cc1ccc(C(=O)c2ccc(CC(=O)O)n2C)cc1` the Potency was “inactive”. For `CC(=O)c1ccc(OCC(=O)N2CCCCC2)cc1`, the Potency was “inactive”. For `CNC(=O)c1c(I)c(NC(=O)CCCCC(=O)Nc2c(I)c(C(=O)O)c(I)c(C(=O)NC)c2I)c(I)c(C(=O)O)c1I`, the Potency was “inactive”. In the case of `N=C1N=C(N)c2cc3ccccc3cc21`, the Potency is reported as 24300 nM (active). With `CCCCCCOc1ccccc1C(N)=O` the Potency was “inactive”. For `Clc1ccccc1-c1nc(-c2ccncc2)no1`, the Potency was “inactive”.
